# From ChEMBL document CHEMBL4513216, “Probing the Open Global Health Chemical Diversity Library for Multistage-Active Starting Points for Next-Generation Antimalarials” (ACS Infect Dis, 2020)
# About 8,600 (12%) of roughly 69,000 compounds showed an effect of 50% or more. The full list was thinned out, with strong results kept by preference.
# System: Plasmodium berghei
# Test: Screen against P. berghei liver stage (PbLuc), transformed with Luciferase, at 10uM
# Assay type: functional, HepG2
# Details: tested at 10 uM
row,SMILES,INHIBITION
1,Cc1ccc(NC(=O)Cn2cc(I)cn2)cc1C,66.5%
2,Cc1ccoc1C(=O)N1C[C@H](OCC2CC2)[C@H]2OCCC[C@H]21,-31%
3,Cc1ncc(CNC(=O)NCc2c(F)cccc2OC(F)F)s1,10.7%
4,COc1ccc(CCNC(=O)N2CCN(C)[C@@H]3CS(=O)(=O)C[C@@H]32)cc1,31.9%
5,COCCNC(=O)[C@H]1C[C@@H]2CCN(c3nncs3)C[C@H]2O1,18.5%
6,COc1ccc2c(c1)CC(NCc1cccc(NC(C)=O)c1)CC2 (stereo not given),59.1%
7,Cc1csc2c(C3CCN(CCOc4ccccc4F)CC3)nc(C)n12,54%
8,CC(O)CN1CCC(CN(C)Cc2cccc(C(=O)N(C)C)c2)CC1 (stereo not given),21.5%
9,CCC1c2ccsc2CCN1C(=O)NCc1cccnc1OC (stereo not given),9.383%
10,Cc1c(NC(C)C(C)C)cccc1C(=O)NCc1ccnn1C (stereo not given),62.7%
11,CNc1cccc(C2CCCN(C(=O)c3cccnc3)C2)n1 (stereo not given),35.2%
12,Cc1ccc(N2CCCC(NCc3ccc(Cl)o3)C2)nn1 (stereo not given),-12.1%
13,O=C(CS(=O)(=O)c1ccccn1)NC1CCCc2ccccc21 (stereo not given),-17.8%
14,CCn1cc(CN2CCC(CNC(C)=O)CC2)cc1C#N,24.2%
15,CN(CC1CCOC1)S(=O)(=O)c1cccc(C(=O)N2CCCCCC2)c1 (stereo not given),-7.57%
16,COCC1CN(C(=O)Cc2ccccn2)Cc2c1cnn2CC1CC1 (stereo not given),15.9%
17,Cc1ccn(-c2ccccc2NCc2cccnc2C)n1,-11.8%
18,CCOc1ccc(N2CCCN=C2NC(=O)c2cccc(Cl)c2)cc1,23.5%
19,COc1cc(OC)cc(C(=O)Nc2ncnc3c2CCC3)c1,52.4%
20,COc1cc(CNC(C)c2nnc3n2CCC3)cc(OC)c1 (stereo not given),37.8%
21,CCSCCC(C)N(C)C(=O)c1cc(C)no1 (stereo not given),55.2%
22,CN(C)S(=O)(=O)N1C[C@H]2CC[C@@H](C1)N(C/C=C/c1ccc(F)cc1)C2,30.7%
23,CCCc1cc(C(=O)Nc2nc(SC)ns2)n(C)n1,-106.9%
24,O=C(NCCCF)N1CCC(n2ccc(C(F)(F)F)n2)CC1,36.3%
25,CN(C)CCO[C@H]1CN(C(=O)c2ccc3c(c2)OCO3)[C@@H]2COC[C@H]12,-20.8%
26,CS(=O)(=O)Cc1nc(CN2CCOc3ccccc3C2)cs1,7.31%
27,Cc1cc(C)c(-n2cccn2)c(CN2CCOCC(CN(C)C)C2)c1 (stereo not given),36.5%
28,Cc1nsc2ncc(C(=O)N3CCCC3c3cnn(C)c3)cc12 (stereo not given),19.2%

row,SMILES,INHIBITION
1,O=C(NC1CC1)C(c1ccccc1)N1CCn2c(nnc2C2CC2)C1 (stereo not given),6.05%
2,COCCN1CCC12CCN(C(=O)c1ccc(C)nc1)C2 (stereo not given),54.8%
3,COCCN(Cc1ccoc1)C(=O)c1ccc(Cl)s1,25.1%
4,NC(=O)NC(=O)CCN(Cc1ccccc1)CC1CCOCC1,6.23%
5,CC1(C)CN(C(CNC2=NCCN2)c2ccc(Cl)cc2)CCO1 (stereo not given),1.84%
6,NCC(c1ccc(Cl)cc1)N1CCc2sccc2C1 (stereo not given),71.2%
7,O=C(Nc1ccccc1)c1cc2n(n1)CCCN(C(=O)N1CCCC1)C2,35%
8,O=C(NCC1CCS(=O)(=O)C1)c1cccc(CN2CCCC2)c1 (stereo not given),24.7%
9,CC(C)c1nnc2n1CCN(Cc1csc(CC(=O)N(C)C)n1)C2,52%
10,CC(C)Nc1nc2c(s1)C(=O)CN(C(=O)NCCc1ccccc1)C2,-7.79%
11,CSCC(=O)N[C@H]1CC[C@H](Nc2nccc(-c3ccncc3)n2)C1,14.2%
12,NC(=O)c1cccc(CCNC(=O)N2Cc3ccccc3C2)c1,26.5%
13,NC(=O)c1cc(C2CCCN(CCOc3ccc(F)cc3)C2)n[nH]1 (stereo not given),27.25%
14,CCCn1ncc2c(C(=O)Nc3n[nH]c(SC)n3)cc(C3CC3)nc21,53%
15,Cc1csc(C2(NC(=O)CCc3ccncc3)CCCC2)n1,20%
16,COc1ccc(C2=NOC(CC#N)C2)cc1 (stereo not given),45.8%
17,O=C(c1ccn(-c2cccc(Cl)c2)n1)N1CCN(CCO)CC1,-12.2%
18,Cc1cc(C(=O)N2CC[C@@]3(C[C@@H](NS(C)(=O)=O)CCO3)C2)no1,69.5%
19,O=C1CSC(c2ccsc2)c2c(n(C3CCCC3)[nH]c2=O)N1 (stereo not given),63.3%
20,Cc1cc(C)c(N(CC(O)CNCc2ccccc2)S(C)(=O)=O)c(C)c1 (stereo not given),35.1%
21,Cc1nc(CO[C@@H]2CN(Cc3ccco3)[C@@H]3COC[C@@H]32)cs1,18.2%
22,CCCc1c(C2CCOC(C)(C)C2)nc(N)c(C#N)c1-c1cnn(C)c1 (stereo not given),4.15%
23,CN(C)CCN1CCOCC2(CCCN(C(=O)c3cccn3C)C2)C1 (stereo not given),47.9%
24,CCN1C(=O)CCC12CCC(NC(=O)c1cnccn1)CC2 (stereo not given),-43%
25,CS(=O)(=O)N1C[C@H]2CC[C@@H](C1)N(CCC(=O)NCc1ccccc1F)C2,-7.02%
26,O=C(c1sccc1-n1cnnn1)N1CCC2(CCCCC2)CC1,28.1%
27,COCCN1CCC(NCc2cccnc2)C1 (stereo not given),-27.3%
